Experimental findings from PubChem BioAssay (NCATS) are described below.

Values joined by “and” are separate entries in the source; they are usually repeats but may differ in a detail not shown here. Equal values may be shown once. Inconclusive results are not listed. Where a call stands in place of a potency, no number is given. Active and inactive are the calls of the source. Calls come from the whole dose curve; as a rule, active = well fitted cell-killing curve with a large enough effect; inconclusive = small, poorly fitted or top-dose-only effect; inactive = no such curve, though single readings can be large or run the other way.
Potency is the fitted concentration of half-maximal effect.

The test can be described thus: qHTS of pediatric cancer cell lines to identify multiple opportunities for drug repurposing: Primary screen for SK-N-MC cells (AID 1347093). Particulars: SK-N-MC viability, CellTiter-Glo luminescence, 48 h; series mostly up to 46 µM; activity change, negative = cytotoxic: at the top concentration. An excerpt:
Drug repurposing or repositioning has been offered as a strategy for drug development in oncology programs. This approach has special potential for childhood cancers and other rare or orphan diseases, where the expected return on new drug development has been a disincentive to pharmaceuticals.
In this project we exploit the poly-pharmacology of drugs to discover new indications via phenotypic screening of a panel of 19 well-characterized cell lines derived from solid tumors seen in children and adolescents. The goal is to identify approved drugs with previously unrecognized anticancer properties that has the potential to reveal new mechanisms and biological processes involved in carcinogenesis or drug resistance. We employed a titration-based paradigm (quantitative high-throughput screening or qHTS), where all compounds were tested at multiple concentrations for their effect on cell viability. Concentration-response curves (CRCs) were derived directly from the primary screen, and both potency and efficacy values were used to identify compounds with robust bioactivity profiles. We screened the NIH Chemical Genomics Center (NCGC) Pharmaceutical Collection (NPC) and Mechanism Interrogation Plate (MIPE) small molecule collections of approved and investigational compounds against these cell lines; and measured metabolically active cells after 48 hours of compound treatment as a proxy for cell viability.
Assay Submitter: Nathalia J. Martinez, National Center for Advancing Translational Sciences, National Institutes of Health, Rockville, MD, USA; email: natalia.martinez@nih.gov
[1] Shen, M et al. Quantitative high-throughput phenotypic screening of pediatric cancer cell lines identifies multiple opportunities for drug repurposing. Oncotarget 2017 Dec 19;9(4):4758-4772. PMID 29435139.
The cells were obtained from University of North Carolina (UNC), Pediatric Preclinical Testing Program (PPT), and Coriell Institute (CI).
qHTS cell viability assay:
Cells were assayed in growth media at a density of 500-1,000 cells/well. Five microliters of cells were dispensed into 1,536-well, white, solid-bottom, TC-treated plates (Greiner Bio One) using a multidrop dispenser and incubated at 37 degrees C, 5% CO2, under a humidified atmosphere for 5 hours. Twenty-three nanoliters of compounds and controls (neutral control DMSO or positive control bortezomib at final concentration of 2.3 µM) were subsequently transferred by Kalypsys pintool. For primary screens, the MIPE collection was tested at 11-point dilutions (final concentrations range from 0.78 nM to 46 µM) and the NPC collection at 8-point dilutions (final concentrations range from 0.59nM to 46 µM). Compounds tested in follow-up screens were assayed at 11-point dilutions. Cells were incubated for 48 hours, followed by addition of 3 uL of CellTiter-Glo (Promega). After a 15 min incubation at room temperature, samples were analyzed for luminescence intensity using a ViewLux High-throughput CCD imager equipped with clear filters.
For the molecule `CCC(=O)O[C@]1(C(=O)CCl)[C@@H](C)C[C@H]2[C@@H]3CCC4=CC(=O)C=C[C@]4(C)[C@@]3(F)[C@@H](O)C[C@@]21C`, the Potency is 26.6 µM (active) and 20.9 µM (active).

As to `CCCOc1ccc(C(=O)OCCN(CC)CC)cc1N`, the Potency result is “inactive”. Same read-out and setting: the entry for `Cc1onc(-c2ccccc2Cl)c1C(=O)N[C@@H]1C(=O)N2[C@@H]1SC(C)(C)[C@@H]2C(=O)O` is “inactive”. The same measure, in the same setting: the entry for `CC(C)(C#N)c1cc(Cn2cncn2)cc(C(C)(C)C#N)c1` is “inactive”; for `CCc1cc(C(N)=S)ccn1` it is “inactive”; for `COc1ccccc1OCC(O)COC(N)=O` (stereo not given) it is “inactive”.

With `S=P(N1CC1)(N1CC1)N1CC1`, the Potency was 3.72 µM (active). Same read-out and setting: the entry for `CNNCc1ccc(C(=O)NC(C)C)cc1` is “inactive”; for `OC(Cn1cncn1)(Cn1cncn1)c1ccc(F)cc1F` it is “inactive”. The same measure, in the same setting: with `Nc1nc(F)nc2c1ncn2[C@@H]1O[C@H](CO)[C@@H](O)[C@@H]1O` the figure was 33.5 nM (active) and 332 nM (active); with `CCn1cc(C(=O)O)c(=O)c2cc(F)c(N3CCNCC3)cc21`, “inactive”. Same read-out and setting: with `CNCC[C@H](Oc1cccc2ccccc12)c1cccs1` the figure was 1.05 µM (active). Turning to `CCN1CCCC1CNC(=O)c1cc(S(N)(=O)=O)ccc1OC` (stereo not given), the “activity change, negative = cytotoxic” value was 2.94% (inactive). For the molecule `C[C@@H]1CN(c2c(F)c(N)c3c(=O)c(C(=O)O)cn(C4CC4)c3c2F)C[C@H](C)N1`, the Potency entry is “inactive”. On the same count and under the same terms, the entry for `O=NN(CCCl)C(=O)NC1CCCCC1` is “inactive”; for `C[C@]12C=CC(=O)C=C1CC[C@@H]1[C@@H]2C(=O)C[C@@]2(C)[C@H]1CC[C@]2(O)C(=O)CO` it is “inactive”. Still for that read-out and setting: the figure for `COc1ccc(-c2ccc3cc(C(=O)O)ccc3c2)cc1C12CC3CC(CC(C3)C1)C2` is 668 nM (active) and 1.05 µM (active). For `O=C(O)CCn1c2c(c3ccccc31)C[C@H](NS(=O)(=O)c1ccc(F)cc1)CC2`, the Potency result was “inactive”.

Turning to `CCCc1cc(C(N)=S)ccn1`, the Potency result was “inactive”. Consider `O=S(=O)(c1cccc2cnccc12)N1CCCNCC1`, for which the Potency result was “inactive”. As for `CC[C@H](C)C(=O)O[C@H]1C[C@@H](C)C=C2C=C[C@H](C)[C@H](CC[C@@H]3C[C@@H](O)CC(=O)O3)[C@H]21`, the “activity change, negative = cytotoxic” value is 10.5% (inactive). `Cc1nnc(C(=O)NC(C)(C)c2nc(C(=O)NCc3ccc(F)cc3)c(O)c(=O)n2C)o1`: the Potency result is “inactive”. Turning to `C1CCC(C(CC2CCCCN2)C2CCCCC2)CC1` (stereo not given), the Potency is 11.9 µM (active).

As to `CCCCCCNC(=O)n1cc(F)c(=O)[nH]c1=O`, the Potency is 16.6 µM (active). Still for that read-out and setting: the entry for `COC(c1ccccc1)(c1ccccc1)[C@H](Oc1nc(C)cc(C)n1)C(=O)O` is “inactive”; for `CC(C)(C)C(=O)OCOP(=O)(COCCn1cnc2c(N)ncnc21)OCOC(=O)C(C)(C)C` it is 188 nM (active) and 1 nM (active); for `CC(C)Cn1cnc2c(N)nc3ccccc3c21` it is 16.6 µM (active). On the same count and under the same terms, the figure for `C[C@@H]1C[C@H]2[C@@H]3CCC4=CC(=O)C=C[C@]4(C)[C@@]3(Cl)[C@@H](O)C[C@]2(C)[C@@]1(OC(=O)c1ccco1)C(=O)CCl` is 2.96 µM (active); for `Cc1ncc([N+](=O)[O-])n1CCO` it is “inactive”. As to `CNC(=O)c1cc(Oc2ccc(NC(=O)Nc3ccc(Cl)c(C(F)(F)F)c3)cc2)ccn1`, the Potency is 3.32 µM (active). For the molecule `Nc1[nH]c(=O)ncc1F`, the “activity change, negative = cytotoxic” value was -5.12% (inactive). `Cc1oc(=O)oc1CN1CCN(c2cc3c(cc2F)c(=O)c(C(=O)O)c2n3C(C)S2)CC1` (stereo not given): the Potency result is “inactive”. On to `COC(=O)Nc1nc2ccc(Sc3ccccc3)cc2[nH]1`, for which the Potency was 841 nM (active) and 590 nM (active). Same read-out and setting: with `O=C(O)CSCC(=O)NC1CCSC1=O` (stereo not given) the entry was “inactive”; with `CNS(=O)(=O)Cc1ccc2[nH]cc(CCN(C)C)c2c1`, “inactive”. On the same count and under the same terms, with `Oc1c(Cl)cc(Cl)c2cccnc12` the figure was 4.73 µM (active) and 9.35 µM (active). For `CCN(CC)CC#CCOC(=O)C(O)(c1ccccc1)C1CCCCC1` (stereo not given), the “activity change, negative = cytotoxic” value is -47.6% (inactive). Take `CC(=O)[C@H]1CC[C@H]2[C@@H]3CCC4=CC(=O)CC[C@]4(C)[C@H]3CC[C@]12C`: the Potency is 0.526 µM (active). As for `NC1(c2ccc(-c3nc4ccn5c(=O)[nH]nc5c4cc3-c3ccccc3)cc2)CCC1`, the Potency was 332 nM (active) and 266 nM (active). For `CC1=NN(c2ccccc2)C(=O)C1`, the Potency result is “inactive”.
